Measurements: ChEMBL document CHEMBL4888484, “Replenishing the malaria drug discovery pipeline: Screening and hit evaluation of the MMV Hit Generation Library 1 (HGL1) against asexual blood stage Plasmodium falciparum ,using a nano luciferase reporter read-out” (2022)
About 540 (0.36%) of roughly 150,000 compounds showed an effect of 50% or more. The list comes from a sample in which strong results are over-represented; it also holds similar structures and randomly drawn compounds.

What follows are compounds tested on Plasmodium falciparum (assay: Primary screen in NF54 nanoGlo assay, in single point, at 2uM, 72h; a lower Z score goes with more inhibition). Settings: timepoint 72 hour.
Type: functional, Erythrocyte

| Compound | % Inhibition [%] | Z score |
| --- | --- | --- |
| Cc1ccc(-c2nnc(N3CCC4(CCOC4)C3)n2CC2CCCO2)s1 (configuration not stated) | -3 | 0.32 |
| CC(C)OCC(=O)Nc1ccn(CCCn2ccnc2)n1 | -7 | 1.24 |
| O=C(N[C@@H]1CN(Cc2ccccn2)CCC[C@H]1O)c1ccc(OCc2ccccc2)cc1 | 59 | -6.9 |
| NC(=O)[C@@H]1CN(Cc2ccc(-c3ccc(Cl)cc3)s2)CCO1 | -11 | 1.78 |
| CCN(CC)c1nc2cc(C(=O)NCc3ccc(C)cc3)ccc2c(=O)n1Cc1ccccc1 | 5 | -0.78 |
| COc1cc(C)c(-c2ccc(C(=O)N3CCCCCC3)cc2)cn1 | -10 | 1.56 |
| CCc1nccc(-c2nccn2CCOc2ccccc2F)n1 | -5 | 0.87 |
| Cc1noc(C)c1C(=O)N1CCC[C@H](Oc2ncc(Cl)cn2)C1 | -3 | 0.45 |
| CC1(C)CN(C(=O)c2c(O)cnc3c(F)cccc23)C1C1CCCO1 (configuration not stated) | -4 | 0.64 |
| Cc1ccc(-c2cc(C(=O)NC3CC3)nn2C)cc1 | -10 | 1.31 |
| Cc1c(NC[C@H](C)c2ccccc2)cnn1C | -3 | 0.4 |
| Cc1cccc(Cn2c(C(=O)Nc3ccccc3)cc3cc(NC(=O)C4CCC4)ccc32)c1 | 13 | -2.41 |
| Cc1ccc(CNC(=O)CN2CCN(C(=O)Nc3ccc(Cl)cc3)CC2=O)o1 | 7 | -1.32 |
| CCc1nc2cc(N3CCC(C(=O)NCc4cc(F)cc(F)c4)CC3)cnc2nc1CC | -5 | 0.82 |
| Cc1cc(C)cc(NC(=O)Cn2ccc3ccc(-c4nnc(C)o4)cc32)c1 | 2 | -0.2 |
| Cc1ccc(NC(=O)Cn2ccc3ccc(-c4nnc(C)o4)cc32)cc1 | -3 | 0.31 |
| CC1CC(C(=O)N[C@@H](C)c2cnccn2)CC(C)(C)C1 (some centres not stated) | 8 | -0.99 |
| O=C1NCCCOc2cccc(c2)[C@H]2c3ccc(cc3CCN2C(=O)CCN2CCOCC2)Oc2ccc(O)c1c2 | 39 | -8.79 |
| Cc1c(C)n(CC(O)CNC(C)c2ccccc2)c2c(Cl)cccc12 (configuration not stated) | 59 | -7.71 |
| Cn1c(-c2ccccc2)cn2cc(-c3ccc(Cl)cc3)nc12 | 54 | -1.03 |
| Fc1ccccc1N1CCN(C2CCN(Cc3ccncc3)CC2)CC1 | 20 | -2.44 |

| Compound | % Inhibition [%] | Z score |
| --- | --- | --- |
| CCC1CCC(C(=O)NCC(=O)N2CCn3cncc3C2)CC1 (configuration not stated) | -22 | 2.8 |
| O=C(c1ccc2c(c1)CCC2)N1CC(O)C1 | 0 | 0 |
| C[C@H]1CCC[C@@H](NCCc2ccccc2)CCC/C=C/c2cc(O)cc(O)c2C(=O)O1 | 73 | -6.47 |
| CN1CCC[C@@H]1CCNC1CCN(c2ccc3c(c2)CCC3)CC1 | 21 | -2.96 |
| Cn1c(N)c(S(=O)(=O)N2CCN(c3ccccc3Cl)CC2)c(=O)n(C)c1=O | 59 | -11.06 |
| Cc1ccc(-c2csc(-c3nc(-c4ccccc4)cs3)n2)c(C)c1 | 10 | -1.13 |
| CC=Cc1ccc(OCC(=O)Nc2cccc(NC(=O)Nc3ccccc3)c2)c(OC)c1 | -7 | 0.59 |
| O=C(NC1=NN2C(=NC(c3ccc(Cl)cc3)=C[C@H]2c2ccc(F)cc2)N1)c1ccc(Cl)cc1 | 48 | -9.04 |
| COc1cccc(-c2cc(O)cc(CC[C@H]3CCCCN3)c2)n1 | 80 | -13.26 |
| COc1ccc([C@@H](CC(=O)N2CCCC2)c2cn(Cc3ccccc3)c3ccccc23)cc1 | -8 | 0.98 |
| Cc1cnccc1NCCNCc1nc(C(C)C)cs1 | 6 | -0.58 |
| CCOc1cccc(-c2ccc3nc(-c4cccc(OC)c4)c(CCC(=O)NCCc4ccc(OC)c(OC)c4)n3c2)c1 | 22 | -4.22 |
| O=S(=O)(c1ccc(F)c(Cl)c1)N1CC[C@H](Oc2ccncc2Cl)C1 | 72 | -13.57 |
| Cc1cnc(NC(=O)c2cccc3ccccc23)s1 | -12 | 2.18 |
| O=C(Cn1nc(-n2cccn2)ccc1=O)NCc1ccco1 | -7 | 1.27 |
| Cc1nc(-n2cnnc2)ccc1-c1cc(O)cc(CC[C@H]2CCCCN2)c1 | -7 | 0.8 |
| Nc1c2c(nc3c1cnn3-c1cc(F)cc(F)c1)CCCC2=O | -9 | 1.23 |
| O=C(CCC1CCCCC1)NC1CCN(c2cn[nH]c(=O)c2)CC1 | -10 | 1.05 |
| CCCc1nc(CN2CCc3ccc(F)cc3C2)no1 | -4 | 0.53 |
| C[C@@H]1CC[C@H](CO)N1C(=O)Cc1cccc(C(F)(F)F)n1 | 3 | -0.37 |
